{
  "source": "PubChem BioAssay (NCATS)",
  "note": "Inconclusive results are not listed. A number with no mark means an inactive call. Calls come from the whole dose curve; as a rule, active = well fitted inhibition curve with a large enough effect; inconclusive = small, poorly fitted or top-dose-only effect; inactive = no such curve, though single readings can be large or run the other way.",
  "data": [
    {"test": "Primary qHTS for inhibitors of La Crosse Virus (LACV) - induced cell death in SH-SY5Y cells (AID 1508616);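 note: top concentration of the series differs between compounds; 0% = infected DMSO wells and 100% = uninfected DMSO wells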", "conditions": "SH-SY5Y LACV cytopathicity rescue, ATP luminescence, 6 d; series mostly up to 9.63 µM; activity change: at the top concentration", "excerpt": "Assay Provider: Karin Peterson Ph.D.\nNational Institute of Allergy and Infection Diseases, National Institute of Health\nLa Crosse Virus (LACV) is a California serogroup mosquito-borne arbovirus, family Peribunyaviridae, which is an endemic pathogen in North America and can induce a rare, life-threatening neurological disease in children. LACV was first isolated in the early 1960s, from a summer \"rural encephalitis\" case in La Crosse, Wisconsin, USA. Since then, LACV encephalitis cases have been found in more than twenty states, with most cases in the Mississippi and Ohio River basins. The life cycle of LACV is maintained between the vector, the eastern tree-hole mosquito Aedes triseriatus, and vertebrate hosts including eastern gray squirrels (Sciurus carolinensis) and chipmunks (Tamiasstriatus grinseus). […] Most LACV infections in humans are asymptomatic or induce mild clinical symptoms of fever, headache, lethargy and vomiting. However, in some cases LACV can cause severe neuroinvasive disease, including encephalitis, meningitis, and meningoencephalitis, requiring hospitalization. To date, there is neither a licensed vaccine nor a Food and Drug Administration (FDA) approved antiviral therapy available to prevent or treat LACV encephalitis. The primary treatment for viral encephalitis is palliative care due to the lack of therapeutics. In the current study, we conducted a screen of 4,096 FDA approved and bioactive small molecules against LACV, by screening for rescue of LACV-induced cell death in SH-SY5Y cells.\nLACV-induced cytopathicity assay\nSEQUENCE No. (1,2, 3, etc.); […] (e.g., Cells, Incubation, Reagent, etc.); VALUE and DESCRIPTION.\n1. Reagent; 2 uL; Cell solution.\n3. Compounds; 23nL; Compound library\n4. Reagent; 12 uL; LACV virus\n6. Reagent; 24 uL; ATPLite (PerkinElmer)\n7. Time; 5 min; Room temperature\n8. Detection; Luminescence; View\nNOTES (numbers refer to sequence above)\n1. Seed 6000 SH-SY5Y cells (ATCC CRL-2266) in 2 microL/well media (DMEM/F12 10% FBS, 1x L-Glutamine, 1x Pyruvate, 1x NEAA, 1x Pen/Strep) in 384-well assay plates (tissue culture treated, white, solid bottom).\n2. Incubate at 37 degrees C with 5% CO2 for 24 hr.\n3. Dispense 23 nL/well compounds in DMSO via pin transfer.\n4. Dispense 12 microL/well of LACV (LACV/human/1978) in media at 0.01 MOI.\n5. Incubate at for 6 days at 37C 5% CO2\n6. Dispense 24 microL/well of ATPLite 1step Luminescence assay system (PerkinElmer).\n7. Incubate for 5 min at room temperature.\n8. Read luminescence signal (Viewlux plate reader, PerkinElmer). Data was normalized with DMSO control wells containing LACV as 0%, and DMSO control wells without virus as 100%.", "values": [
      {"compound": "CNCCc1c[nH]c2ccc(O)cc12", "activity change": "-11.5%"},
      {"compound": "NC1CC1c1ccccc1", "note": "(stereo not given)", "activity change": "3.15%"},
      {"compound": "Cc1ccc(Cl)c(O)c1", "activity change": "11.5% [at 4.29 µM]"},
      {"compound": "NC(N)=NOCCC(N)C(=O)O", "note": "(stereo not given)", "activity change": "7.51%"},
      {"compound": "O=S(=O)(O)C(F)(F)C(F)(F)C(F)(F)C(F)(F)C(F)(F)C(F)(F)C(F)(F)C(F)(F)F", "activity change": "5.59% [at 8.54 µM]"},
      {"compound": "O=C(O)[C@@H]1CCN1", "activity change": "-3.66%"},
      {"compound": "CC1=C(C(=O)O)N2C(=O)[C@@H](N)[C@H]2SC1", "activity change": "-1.92% [at 1.78 µM]"},
      {"compound": "CC(=O)NCCc1c[nH]c2ccccc12", "activity change": "-11.7%"},
      {"compound": "NCCc1c[nH]c2ccc(O)cc12", "activity change": "-0.355%"},
      {"compound": "C#CCOC(=O)C1=CCCN(C)C1", "activity change": "47.3%"},
      {"compound": "COC(=O)c1cncn1C(C)c1ccccc1", "note": "(stereo not given)", "activity change": "-14.3% [at 4.29 µM]"},
      {"compound": "Nc1ccc(Cl)cc1", "activity change": "-17.3% [at 8.54 µM]"},
      {"compound": "CC(C)(C)C(O)C(Oc1ccc(Cl)cc1)n1cncn1", "note": "(stereo not given)", "activity change": "8.88% [at 8.54 µM]"},
      {"compound": "O=C(O)C(Cl)Cl", "activity change": "-1.09% [at 4.29 µM]"},
      {"compound": "Oc1ccc2c3c1O[C@H]1c4[nH]c5c(c4C[C@@]4(O)[C@@H](C2)N(CC2CC2)CC[C@]314)C[C@@]1(O)[C@H]2Cc3ccc(O)c4c3[C@@]1(CCN2CC1CC1)[C@H]5O4", "activity change": "14.8%"},
      {"compound": "CCCCc1ccc(C(=O)O)nc1", "activity change": "-6.87%"},
      {"compound": "CC(C)Oc1cccnc1N(C)C1CCN(Cc2ccccc2)CC1", "activity change": "-12.2%"},
      {"compound": "C=CC(=O)NCNC(=O)C=C", "activity change": "16.7% [at 8.54 µM]"},
      {"compound": "Fc1cc(Br)ccc1CBr", "activity change": "-3.24% [at 4.29 µM]"},
      {"compound": "OCCCBr", "activity change": "0.191% [at 8.54 µM]"},
      {"compound": "CCCN1CCC[C@H](c2cccc(O)c2)C1", "activity change": "1.34%"},
      {"compound": "CC[C@@]1(O)C(=O)OCc2c1cc1n(c2=O)Cc2cc3ccccc3nc2-1", "activity change": "-94.8%"},
      {"compound": "CO/C=C(/C(=O)OC)c1ccccc1Oc1cc(Oc2ccccc2C#N)ncn1", "activity change": "6.16% [at 8.54 µM]"},
      {"compound": "O=S(=O)(O)C(F)(F)C(F)(F)C(F)(F)C(F)(F)F", "activity change": "-11%"},
      {"compound": "COc1nn(CSP(=S)(OC)OC)c(=O)s1", "activity change": "40.4% [at 8.54 µM]"},
      {"compound": "Clc1cnc(Oc2ccc(Oc3ncc(Cl)cc3Cl)cc2)c(Cl)c1", "activity change": "16.2%"},
      {"compound": "NC(CP(=O)(O)O)C(=O)O", "note": "(stereo not given)", "activity change": "-1.03%"},
      {"compound": "Cc1cc(O)ccc1Cl", "activity change": "2.56% [at 4.29 µM]"},
      {"compound": "COCCOCCO", "activity change": "-1.56% [at 8.54 µM]"},
      {"compound": "O=C1CCCN1CC#CCN1CCCC1", "activity change": "10.9%"},
      {"compound": "Nc1ccc(Sc2ccc(N)cc2)cc1", "activity change": "1.84% [at 8.54 µM]"},
      {"compound": "C[C@@H](N)Cc1cnc[nH]1", "activity change": "9.76%"},
      {"compound": "O=[N+]([O-])c1cc([N+](=O)[O-])c2ccccc2c1", "activity change": "-8.32% [at 8.54 µM]"},
      {"compound": "NCCc1c[nH]c2ccccc12", "activity change": "-10.1%"},
      {"compound": "Nc1ccc(Cl)cc1N", "activity change": "-4.68% [at 8.54 µM]"},
      {"compound": "O=C(O)CC[N+](=O)[O-]", "activity change": "-26.8%"},
      {"compound": "CCOP(=O)(NC(C)C)Oc1ccc(SC)c(C)c1", "note": "(stereo not given)", "activity change": "55.4% [at 8.54 µM]"},
      {"compound": "C[C@]12CCC3C(CC[C@H]4C[C@H](O)CC[C@]34C)C1CC[C@@H]2C(=O)CO", "note": "(stereo not given in full)", "activity change": "-14.6%"},
      {"compound": "CC(Cc1ccc(O)cc1)NCC(O)c1cc(O)cc(O)c1", "note": "(stereo not given)", "activity change": "-4.13%"},
      {"compound": "O=C(O)Cc1cnc[nH]1", "activity change": "7.92%"}
    ]}
  ]
}
